Reference: PubChem BioAssay AID687020 (Broad Institute, 2013)
About 100 (7.1%) of roughly 1,400 compounds were called active. The rule behind the calls is not given here. These entries were drawn from the full list. Results with a measured potency or affinity are listed apart.

assay: viability loss in Vero cells – cell-based, plate reader, cherry-pick samples, cytotoxicity control, dose response (AID 687020); details: series mostly up to 19.5 µM; activity change, negative = toxicity: at the top concentration;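 note: compounds incubated with cells for three days before luminescence read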

Row | SMILES | activity change, negative = toxicity
1 | COc1ccc(-c2ccccc2)cc1NC(=O)c1cccs1 | -35% (inactive)
2 | CC(C)NC(=O)N(C)C[C@@H]1Oc2ccc(NC(=O)Cc3cn(C)c4ccccc34)cc2C(=O)N([C@@H](C)CO)C[C@H]1C | 9.26% (inactive)
3 | OC(COC(c1ccc(Cl)cc1)c1ccc(Cl)cc1)CN1CCN(c2ccccn2)CC1 (configuration not stated) | -12.4% (inactive)
4 | CCN(CC)c1ccc(/C=N/N2C(=O)c3ccccc3C2=O)c(O)c1 | 1.43% (inactive)
5 | CCc1ccccc1OCC(=O)NNCC(=O)Nc1cccc(C#N)c1 | -25.6% (inactive)
6 | COc1cccc(NC(=O)CCN2C(=O)C3CC=CCC3C2=O)c1 (configuration not stated) | -2.23% (inactive)
7 | CC(=O)N1[C@H](CO)[C@@H](c2ccc(-c3cccc(F)c3)cc2)[C@H]1CNC(=O)C1CC1 | 1.3% (inactive)
8 | COc1ccc([C@H]2C[C@@H](n3cc(C4CC4)nn3)[C@H](O)CN2Cc2cccs2)cc1 | -10.8% (inactive)
9 | COc1ccc(C(=O)N2CCCCC2c2cc(C(=O)NCc3cccnc3)no2)cc1 (configuration not stated) | -22.5% (inactive)
10 | C[C@H](NC(=O)C1CCN(S(=O)(=O)c2ccccc2)CC1)C(=O)NCc1cccnc1 | -1.95% (inactive)
11 | CC(C)[C@H](NC(=O)c1cccs1)C(=O)N1CCC[C@H]1C(=O)NCc1ccccc1 | 1.98% (inactive)
12 | O=C(Nc1ccc2c(c1)CCC2)c1ccccc1 | -24.3% (inactive)
13 | CN1CCC(=O)N([C@H](COc2ccccc2)Cc2ccccc2)CC1 | -32.2% (inactive)
14 | Cc1cccc(C(=O)OCC(=O)NCc2ccc(Cl)cc2)c1 | 3.4% (inactive)
15 | CSc1ccccc1OCc1cc(C(=O)N2CCc3[nH]cnc3C2c2ccccn2)no1 (configuration not stated) | -6.11% (inactive)
16 | CN1C(c2ccccc2)CCOS1(=O)=O (configuration not stated) | -1.7% (inactive)
17 | C=CCOc1ccc(CNCc2cccnc2)cc1OCC | -10% (inactive)
18 | Cc1nc2c(OCCC3CCCCC3)cccn2c1N(C)C(=O)CCC1CCCC1 | -28% (inactive)
19 | Cc1ccc(-c2nc3ccccc3n2C(C(=O)NC(C)(C)C)C2CC2)cc1 (configuration not stated) | -7.18% (inactive)
20 | Cc1csc(-c2nc3ccccc3n2C(C(=O)NC(C)(C)C)c2ccccc2)c1 (configuration not stated) | -16% (inactive)
21 | CCOc1ccc(OCC(=O)N(C)c2c(N)n(Cc3ccccc3)c(=O)[nH]c2=O)cc1 | -14.1% (inactive)
22 | CC#CCN1C(=O)N[C@@H](c2ccccc2)C(C(=O)OC)=C1C | -21.8% (inactive)
23 | C[C@@H]1CN([C@H](C)CO)C(=O)c2cc(NC(=O)c3ccncc3)ccc2O[C@@H](C)CCCCO[C@H]1CN(C)C | -1.49% (inactive)
24 | COc1ccc2c(=O)cc(-c3ccncc3)oc2c1OC | -13.6% (inactive)

Row | SMILES | activity change, negative = toxicity
25 | CCOC(=O)C1=C(C)NC(=O)C(C#N)C1c1ccncc1 (configuration not stated) | -5.8% (inactive)
26 | Cc1cc(OCC(=O)NC2CC(C)(C)NC(C)(C)C2)c(C)cc1Br | 12.8% (inactive)
27 | CCc1cc(=O)oc2cc(OCC(=O)NC3CC(C)(C)NC(C)(C)C3)ccc12 | -15.9% (inactive)
28 | CCOC(=O)C1(Cc2ccccc2C)CCCN(C(=O)c2cc(C3CC3)[nH]n2)C1 (configuration not stated) | -27.9% (inactive)
29 | N#CC(Cc1ccccc1OC(F)F)c1nc2ccccc2[nH]1 (configuration not stated) | -9.96% (inactive)
30 | CC(=O)NC[C@H]1[C@H](c2ccc(-c3ccccc3F)cc2)[C@@H](CO)N1C(=O)C1CC1 | -10.5% (inactive)
31 | O=C(COC(=O)c1ccc2c(c1)OCO2)NC1CCCCC1 | -7.5% (inactive)
32 | COCCNC(=O)C1(C)CCCN(C(=O)c2ccc(C(F)(F)F)cc2)C1 (configuration not stated) | -9.24% (inactive)
33 | CO[C@@H]1CN(C)C(=O)c2cc(NC(=O)c3ccccc3)ccc2OC[C@H](C)N(C(=O)C2CC2)C[C@@H]1C | -1.15% (inactive)
34 | O=C(O)C1CCCCC1C(=O)N1CCN(S(=O)(=O)c2ccc(F)cc2)CC1 (configuration not stated) | -12.7% (inactive)
35 | COc1cc(C(=S)N2CCCCC2)ccc1OCC(=O)Nc1ccc(F)cc1 | -33.6% (inactive)
36 | O=C(NCCCC1CCCC1)C1CCC(=O)N(Cc2cccc(C(F)(F)F)c2)C1 (configuration not stated) | 8.67% (inactive)
37 | COc1ccc(NC(=O)Nc2ccc3c(c2)C(=O)N([C@@H](C)CO)C[C@H](C)[C@H](CN(C)Cc2ccc(C(=O)O)cc2)OCCCC[C@H](C)O3)cc1 | -1.97% (inactive)
38 | O=C1NC[C@H](Cc2ccccc2)N(CC2CCN(CCCCc3ccccc3)CC2)C1=O | -14.5% (inactive)
39 | O=C1[C@@H](Oc2ccccc2)[C@@H](c2ccncc2)N1c1ccccc1 | 7.85% (inactive)
40 | COc1cccc(OCc2cc(C(=O)N(C)CCC3CCCCO3)no2)c1 (configuration not stated) | -26.9% (inactive)
41 | COc1cc(C(=S)N2CCCC2)ccc1OCc1ccc(C)cc1 | -12.9% (inactive)
42 | O=S(=O)(NCCC1=CCCCC1)c1ccc(Br)cc1 | 3.27% (inactive)
43 | F[B-](F)(F)c1cnc2ccccc2c1 | 12.8% (inactive)
44 | Cn1cccc1C(=O)OCC(=O)NC(=O)c1ccc(Cl)cc1 | -5.5% (inactive)
45 | C[C@H](CO)N1C[C@H](C)[C@@H](CN(C)C(=O)Nc2ccc(C(F)(F)F)cc2)OCCCC[C@H](C)Oc2ccc(NS(=O)(=O)c3cccs3)cc2C1=O | -1.02% (inactive)
46 | Cc1noc(C)c1NC(=O)Nc1ccc2c(c1)C(=O)N([C@@H](C)CO)C[C@@H](C)[C@@H](CN(C)Cc1ccccc1)OCCCC[C@@H](C)O2 | -5.3% (inactive)
47 | CNC[C@@H]1OCCCC[C@H](C)Oc2ccc(NS(=O)(=O)c3c(C)noc3C)cc2C(=O)N([C@@H](C)CO)C[C@H]1C | -5.49% (inactive)
